For 40 compounds, growth results are on record in PubChem BioAssay (NCI).

This is part of a sample that, as a whole, favours compounds with a hit. Of some 83,000 tested, about 20% had one in any assay.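 Cells were grown in 96-well plates and exposed to the test compound at a single concentration for 48 hours; results are reported as percent growth, with values below 10 considered active.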 Unmarked numbers belong to inactive results. Calls of active or inactive are those of the source.

In the experiment the test system is MDA-MB-468 breast. The experiment can be described thus: NCI-60 one-dose screen, 48 h (100 = growth as untreated, 0 = no growth, -100 = all killed). Conditions: 10 µM unless noted.
On to `COc1ccc(NC(=O)CSc2nc3ccc(Cl)cc3c(=O)n2-c2ccccc2C(F)(F)F)c(OC)c1OC`, for which the growth is 79.6%.

Regarding `CC(C)=CCC[C@](C)(O)[C@H]1CC[C@]2(C)[C@@H]1CC[C@@H]1[C@@]3(C)Cc4nccnc4C(C)(C)[C@@H]3CC[C@]12C`, the growth was 69.4%.

As to `CC1OC(O[C@H]2/C=C/C=C/C=C/C=C/C=C/C=C/C=C/[C@H](C)[C@@H](O)[C@@H](C)[C@H](C)OC(=O)CC(O)CC(O)CCC(O)C(O)CC(O)C[C@]3(O)C[C@H](O)C(C(=O)O)C(C2)O3)C(O)[C@H](N)C1O` (stereo not given in full), the growth was 83.3%.

For `O=C(/C=C/c1ccc([N+](=O)[O-])cc1)c1ccccc1`, the growth is 110%.

For the compound `CN1CCN(c2nc(-c3cccc4ccccc34)nc3sc4c(c23)CCCCCC4)CC1`, the growth was 77.3%.

`COc1ccc(-c2nn(-c3ccccc3)cc2/C=C2/SC(=S)N(C)C2=O)cc1`: the growth is 89.1%.

On to `COc1cc(/C=C/C(=O)N2CCN(C(=O)/C=C/c3ccccc3)CC2)cc(OC)c1OC`, for which the growth was 107%.

In the case of `c1ccc2cc(C[n+]3ccn(CCCCCCn4cc[n+](Cc5ccc6ccccc6c5)c4)c3)ccc2c1`, the growth was 10.1%.

As for `CC1=CCC(OC(=O)C(C)(C)CCC(O)(C(=O)OC2(C(C)C)CCC3(C)OC3C2)C(C)C)(C(C)C)CC1` (stereo not given), the growth is -64.4% (active).

On to `CCN1CCN(c2nc(C)cc(N(CCNc3ccnc4cc(Cl)ccc34)Cc3ccc4c(c3)OCO4)n2)CC1`, for which the growth was -65.3% (active).

`O=[N+]([O-])c1cccc(C(c2ccccc2)c2ccccc2)c1`: the growth is 93.9%.

As to `O=C(/C=C/c1c(Cl)nc2sccn12)c1nccs1`, the growth was 75.7%.

`COc1cc(OC)c(/C=C/S(=O)(=O)Cc2ccc(OC)c(NCC(=O)O)c2)c(OC)c1`: the growth was -4.64% (active).

Regarding `C/C=C/C(N)=O`, the growth was 101%.

As for `COC(=O)[C@]12CC[C@@H](C)[C@H](C)[C@@H]1C1=CC[C@@H]3[C@@]4(C)C(C=O)=C[C@@](C)(COC(=O)c5ccco5)C4=CC[C@@]3(C)[C@]1(C)CC2`, the growth is 5.01% (active).

Regarding `O=C(NNc1nc2cc(F)c(F)cc2n2c(CN3CC4CNCC4C3)ccc12)c1ncccn1` (stereo not given), the growth is -10.6% (active).

As to `O=C(Nc1cccc(-n2cc(-c3ccncc3)c(-c3ccc(O)c(Cl)c3)n2)c1)Nc1ccc(Cl)c(Cl)c1`, the growth was 27.3%.

`COc1cc(/C=C2\CN(C)C/C(=C\c3cc(CN4CCCC4)c(O)c(OC)c3)C2=O)cc(CN2CCCC2)c1O`: the growth is 41.8%.

In the case of `NC(CCl)=NCC12CC3CC(CC(C3)C1)C2`, the growth is -31.3% (active).

Take `COc1ccc(NC(=O)c2sc3nc(C)c(C(=O)c4ccccc4)cc3c2N)cc1`: the growth was 83.9%.

With `S=c1nc(-c2ccccc2)oc(=NC2CCCCC2)n1C1CCCCC1`, the growth was -42.1% (active).

Take `CC(=O)[C@@H]1CC[C@]2(C(N)=O)CC[C@]3(C)[C@H](CC[C@@H]4[C@@]5(C)CCC(=O)C(C)(C)[C@@H]5CC[C@]43C)[C@@H]12`: the growth was 98.5%.

As to `COc1ccc([N+](=O)[O-])c(C(=O)O)c1`, the growth is 96.4%.

Consider `CCCC(=O)Oc1ccc(/C(=C(\C)c2ccc(OC)cc2)c2ccc(OCCN3CCCCC3)cc2)cc1`, for which the growth is 68.6%.

For the compound `OC(c1cc2ccc(C(F)(F)F)cc2c2cc(C(F)(F)F)ccc12)C1CCCCN1` (stereo not given), the growth was -74% (active).

As to `COc1ccc(Cl)cc1NC(=O)c1cc2c([nH]1)-c1nc(NC(=O)C(C)C)sc1CC2`, the growth was 112%.

As for `CC(=O)CCSc1ccc(OC(C)=O)cc1`, the growth was 101%.

Consider `O=C(CCCCCCC(=O)Nc1ccccc1)NO`, for which the growth was 12.1%.

In the case of `NC(N)=N/N=C/c1ccc(Br)cc1`, the growth is 8.33% (active).

As to `Nc1n[nH]c2cc(F)c([C@@H]3Nc4c(F)cc5[nH]ncc5c4[C@H]4C5CCC(C5)[C@@H]34)cc12` (stereo not given in full), the growth is -0.149% (active).

On to `CCOC(=O)c1c(NC(=S)Nc2ccc([N+](=O)[O-])cc2)sc2c1CCCCC2`, for which the growth was 71.2%.

Take `O=C(Nc1ccc(Oc2ccc(F)cc2)c(Cl)c1)c1cccnc1`: the growth is 57.2%.

Regarding `CC(=O)Nc1cccc(-n2c(=O)n(C3CC3)c(=O)c3c(Nc4ccc(I)cc4F)n(C)c(=O)c(C)c32)c1`, the growth was 77.2%.

With `CCOC(=O)c1nn(C2CCCCO2)c2ccc(NC(=O)CN3CCOCC3)cc12` (stereo not given), the growth is 107%.

With `COc1cc(NC(=O)Nc2cnc(Nc3ccc(N4CCOCC4)cc3)nc2Oc2cccc(OC)c2)cc(OC)c1`, the growth was 29.9%.

`O=C(CCn1cnc2c(cc(-c3ccccc3)n2-c2ccccc2)c1=O)Nc1ccc(F)cc1`: the growth was 78%.

Regarding `CC(=O)Nc1nc(C)c(-c2csc(Nc3ccccc3)n2)s1`, the growth is 4.66% (active).

Consider `COc1cc(C2C3=C(COC3=O)N(CCO)c3cc4c(cc32)OCO4)cc(OC)c1O` (stereo not given), for which the growth was -35.5% (active).

For the compound `CCCS(=O)(=O)Nc1ccc(F)c(C(=O)c2c[nH]c3ncc(-c4ccc(Cl)cc4)cc23)c1F`, the growth is 39.3%.

Consider `Cn1cc(C(=O)c2nc(-c3c[nH]c4ccc(Br)cc34)no2)c2cc(Br)ccc21`, for which the growth was 66.1%.
